SMILES strings stand for the structures. About 83,000 compounds went through this panel and 20% of them were active in at least one assay; those are over-represented in the sample as a whole.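 A percent growth of 40 corresponds to 60% growth inhibition; 0 means no net growth; -100 means all cells died. Active threshold: below 10.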 Unmarked numbers belong to inactive results. The source made the active and inactive calls.

Drawing on PubChem BioAssay (NCI), this text covers growth for seven compounds.

Test systems include DU-145 prostate; K-562 leukemia; MALME-3M melanoma; MDA-MB-231 breast; RXF 393 renal; SF-268 CNS; SF-295 CNS; SF-539 CNS; UACC-257 melanoma; M14 melanoma; HCT-15 colon; HT29 colon; SNB-75 CNS; SNB-19 CNS; U251 CNS; SK-MEL-5 melanoma; UACC-62 melanoma; LOX IMVI melanoma; SK-MEL-28 melanoma.
What all share (assay): NCI-60 one-dose screen, 48 h (100 = growth as untreated, 0 = no growth, -100 = all killed)
Common to all, as to details: 10 µM unless noted

In the case of `Cc1cc(C)nc(SC2=C(Nc3cc(Cl)ccc3O)C(=O)N(Cc3ccccc3)C2=O)n1`, the growth with DU-145 prostate was 95.8% [30 µM]; in the assay on K-562 leukemia, 58.5% [30 µM]; in the assay on MALME-3M melanoma it was -56.7% [30 µM] (active); in the assay with MDA-MB-231 breast, 64.5% [30 µM]; in the assay with RXF 393 renal it was 58.7% [30 µM]; with SF-268 CNS, 93.8% [30 µM]. Also, the growth in the assay with SF-295 CNS is 112% [30 µM]; in the assay with SF-539 CNS, 118% [30 µM]; with UACC-257 melanoma, 83.5% [30 µM]; in the assay on M14 melanoma, 95.2% [30 µM]; in the assay with HCT-15 colon, 92.1% [30 µM]; with HT29 colon, 108% [30 µM]. Further, the growth in the assay on SNB-75 CNS is 81% [30 µM]; in the assay with SNB-19 CNS, 89.6% [30 µM]; in the assay with U251 CNS it was 87.5% [30 µM]; with SK-MEL-5 melanoma it was 49% [30 µM]; in the assay on UACC-62 melanoma it was 70.6% [30 µM]; in the assay on LOX IMVI melanoma, 71.1% [30 µM]. Further, in the assay with SK-MEL-28 melanoma, the growth was 106% [30 µM].

Regarding `COc1ccc(C(=S)N2CCN(c3cccc(Cl)c3)CC2)cc1`, the growth in the assay on DU-145 prostate is 121%; in the assay on K-562 leukemia it was 119%; with MALME-3M melanoma, 138%; with MDA-MB-231 breast, 101%; in the assay with RXF 393 renal it was 160%; in the assay on SF-268 CNS, 102%. Also, the growth was 111% with SF-295 CNS; 92.2% with SF-539 CNS; -2.46% (active) in the assay on UACC-257 melanoma; 101% with M14 melanoma; 108% in the assay on HCT-15 colon; 101% in the assay on HT29 colon. Further, the growth in the assay with SNB-75 CNS was 93.2%; with SNB-19 CNS, 101%; with U251 CNS, 112%; with SK-MEL-5 melanoma, 130%; with UACC-62 melanoma, 85.2%; in the assay on LOX IMVI melanoma, 103%. Further, the growth in the assay with SK-MEL-28 melanoma was 103%.

For the compound `Cc1cc(C)nc(SC2=C(Nc3cccc(Cl)c3C)C(=O)N(Cc3ccccc3)C2=O)n1`, the growth in the assay with DU-145 prostate is 70.7% [30 µM]; in the assay on K-562 leukemia it was 45.4% [30 µM]; in the assay on MALME-3M melanoma, 58% [30 µM]; in the assay on MDA-MB-231 breast, 51.6% [30 µM]; in the assay with RXF 393 renal, 43.3% [30 µM]; in the assay on SF-268 CNS it was 72% [30 µM]. For the same compound, the growth with SF-295 CNS is -5.72% [30 µM] (active); with SF-539 CNS, 50.5% [30 µM]; in the assay with UACC-257 melanoma, 72.3% [30 µM]; in the assay on M14 melanoma it was 63.1% [30 µM]; with HCT-15 colon, 51.6% [30 µM]; with HT29 colon, 30.2% [30 µM]. Also, the growth was 50.5% [30 µM] in the assay with SNB-75 CNS; 71.9% [30 µM] in the assay on SNB-19 CNS; 49.4% [30 µM] in the assay on U251 CNS; 64.3% [30 µM] in the assay on SK-MEL-5 melanoma; 56.2% [30 µM] with UACC-62 melanoma; 59% [30 µM] in the assay on LOX IMVI melanoma. Also, the growth in the assay on SK-MEL-28 melanoma is 85.1% [30 µM].

With `C#Cc1cccc(NC(=O)c2ccccc2NC(=O)C=C)c1`, the growth with DU-145 prostate is 95.6% [8.25 µM]; in the assay with K-562 leukemia, 98.8% [8.25 µM]; with MALME-3M melanoma it was 102% [8.25 µM]; with MDA-MB-231 breast, 102% [8.25 µM]; with RXF 393 renal, 120% [8.25 µM]; with SF-268 CNS, 95.6% [8.25 µM]. For the same compound, the growth in the assay with SF-295 CNS was 105% [8.25 µM]; in the assay on SF-539 CNS, 92% [8.25 µM]; in the assay on UACC-257 melanoma, 104% [8.25 µM]; in the assay with M14 melanoma, 103% [8.25 µM]; in the assay on HCT-15 colon it was 104% [8.25 µM]; with HT29 colon, 109% [8.25 µM]. The growth in the assay with SNB-75 CNS is 75% [8.25 µM]; in the assay with SNB-19 CNS, 94.1% [8.25 µM]; with U251 CNS it was 100% [8.25 µM]; in the assay with SK-MEL-5 melanoma, 99.5% [8.25 µM]; with UACC-62 melanoma, 104% [8.25 µM]; in the assay with LOX IMVI melanoma, 97.4% [8.25 µM]. Moreover, the growth in the assay with SK-MEL-28 melanoma is 109% [8.25 µM].

Regarding `CC1SC(c2ccc(N(C)C)cc2)N(NC(=O)C(O)(c2ccccc2)c2ccccc2)C1=O` (stereo not drawn), the growth was 97.2% with DU-145 prostate; 86.1% with K-562 leukemia; 87.6% in the assay on MALME-3M melanoma; 99.1% in the assay on MDA-MB-231 breast; 118% in the assay with RXF 393 renal; 141% with SF-268 CNS. Besides, the growth in the assay on SF-295 CNS is 27.9%; with SF-539 CNS it was 96.7%; with UACC-257 melanoma it was 106%; in the assay with M14 melanoma, 96%; in the assay on HCT-15 colon, 83.8%; in the assay on HT29 colon, 93.8%. Moreover, the growth with SNB-75 CNS is 96.6%; in the assay with SNB-19 CNS, 110%; in the assay with U251 CNS it was 91.4%; in the assay with SK-MEL-5 melanoma it was 98.8%; in the assay on UACC-62 melanoma, 79.9%; in the assay with LOX IMVI melanoma it was 87.7%. For the same compound, the growth in the assay with SK-MEL-28 melanoma was 111%.

Turning to `Cn1cc(-c2nonc2-c2cn(C)c3ccc(F)cc23)c2ccccc21`, the growth in the assay on DU-145 prostate is 13.6%; in the assay with K-562 leukemia, 9.9% (active); with MALME-3M melanoma, 54.1%; in the assay with MDA-MB-231 breast, 25.6%; in the assay with RXF 393 renal, -13.4% (active); in the assay on SF-268 CNS, 43.3%. In addition, the growth is 26% in the assay with SF-295 CNS; -25.4% (active) in the assay with SF-539 CNS; 60.6% with UACC-257 melanoma; 18.6% with M14 melanoma; 18.8% with HCT-15 colon; 6.32% (active) with HT29 colon. Besides, the growth in the assay with SNB-75 CNS was -17.9% (active); with SNB-19 CNS it was 31.6%; in the assay on U251 CNS, 23.5%; with SK-MEL-5 melanoma, 24.1%; with UACC-62 melanoma it was 30.4%; with LOX IMVI melanoma, 34.8%. Also, the growth in the assay with SK-MEL-28 melanoma was 63.3%.

Consider `Cc1cc(C)nc(SC2=C(Nc3cccc(Cl)c3)C(=O)N(Cc3ccccc3)C2=O)n1`, for which the growth is 79.6% [30 µM] with DU-145 prostate; 51.8% [30 µM] in the assay with K-562 leukemia; 91.9% [30 µM] with MALME-3M melanoma; 61.2% [30 µM] in the assay with MDA-MB-231 breast; 72.6% [30 µM] in the assay with RXF 393 renal; 66.8% [30 µM] in the assay on SF-268 CNS. Besides, the growth is -12.3% [30 µM] (active) with SF-295 CNS; 69.7% [30 µM] with SF-539 CNS; 71.7% [30 µM] in the assay on UACC-257 melanoma; 74.8% [30 µM] in the assay on M14 melanoma; 59.9% [30 µM] with HCT-15 colon; 53.6% [30 µM] in the assay with HT29 colon. Besides, the growth in the assay on SNB-75 CNS was 58.5% [30 µM]; in the assay on SNB-19 CNS it was 94.4% [30 µM]; in the assay with U251 CNS, 78.5% [30 µM]; with SK-MEL-5 melanoma, 50.1% [30 µM]; in the assay with UACC-62 melanoma it was 61.4% [30 µM]; in the assay on LOX IMVI melanoma, 67.6% [30 µM]. Further, in the assay with SK-MEL-28 melanoma, the growth was 93.2% [30 µM].
